High-throughput results: PubChem BioAssay, National Center for Advancing Translational Sciences (NCATS)
MCF10A rerep – inducers of DNA re-replication in MCF 10A breast cells. 2.9% of 350,000 active. Potency, µM (titrated, usually from 46.1 µM), inactives show top-dose activity, positive = re-replication, usual class: activators. MCF 10A DNA re-replication, Hoechst nuclear intensity, 48 h; further: potency means the concentration at half of the fitted maximal effect; % of control where 0% means no effect; nearly all actives have a fitted effect of over 50% in size
PINK1 expr mod – modulators of PINK1 expression; PINK1 immunofluorescence, high-content cytometry, 24 h; Potency, µM (highest dose often 76.6 µM), without a hit: at the highest dose activation (PINK1 increase), actives largely listed as activators; 0.2% of 410,000 active; AID 624263; active means well fitted activation curve with a large enough effect; inconclusive means small, poorly fitted or top-dose-only effect; cell line not stated here; further: potency means the concentration at half of the fitted maximal effect; % of control where 0% means no effect; nearly all actives have a fitted effect of over 65% in size
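Cells are seeded, rested 12 hours, then given compound at five concentrations or DMSO for 24 hours. After fixation, blocking and antibody staining, PINK1 amount and mitochondrial localization are scored; CCCP serves as control.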
IL-1B inflam inh – inflammasome signaling inhibition, IL-1 beta readout. THP-1 LPS/ATP IL-1B secretion, AlphaLISA, 16 h; hits give low values. activity change, % at 57.5 µM. 4.7% of 360,000 active; in the data active means activity change below about -50%; inconclusive means mostly about -30% to -49%; further: on the % scale 0 is the no-effect control and ±100 the full control effect
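THP-1 cells pretreated 1 hr with compounds (up to 57.5 uM final), then stimulated with LPS (250 ng/mL final) plus ATP (1.25 mM final); secreted IL-1B measured by AlphaLISA after 16 hr, decreased signal indicating inhibition.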
S2 tox – viability counter-screen for ATXN expression inhibitors; Potency, µM (highest dose often 56.7 µM), usual class: cytotoxic; 0.49% of 400,000 active; S2 cells (HEK-293 line with an ATXN2-luciferase reporter) viability, CellTiter-Fluor protease fluorescence, 24 h; further: potency means the concentration at half of the fitted maximal effect; nearly all actives have a fitted effect of over 40% in size
ATXN2 expr inh – reduces ATXN2 reporter expression in HEK-293 cells; HEK-293 ATXN2-luciferase reporter, luminescence, 24 h; Potency, µM (top dose mostly 57 µM), for inactives: at the top dose activity change, negative = inhibition, usual class: inhibitors; 0.72% of 360,000 active; further: potency means the concentration at half of the fitted maximal effect; on the % scale 0 is the no-effect control and ±100 the full control effect; nearly all actives have a fitted effect of over 55% in size
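ATXN2-luciferase reporter cells (luciferase flanked by upstream and downstream ATXN2 gene portions) were treated 24 h at 37 °C with compounds at up to 57 uM. SteadyGlo luminescence gave expression; GF-AFC fluorescence gave viability.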
SW480 rereplic – inducers of DNA re-replication in SW480 colon cancer cells. 1.8% of 340,000 active. SW480 DNA re-replication, Hoechst DNA content imaging, 48 h. Potency, µM (doses to about 46.1 µM), without a hit: at the top dose re-replication activation, most hits filed as activators; further: potency means the concentration at half of the fitted maximal effect; % of control where 0% means no effect; nearly all actives have a fitted effect of over 55% in size
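SW480 cells exposed to compounds for 48 hr at 37 C, 5% CO2, then Hoechst-stained 40 min. Nuclear DNA content imaged by fluorescence scanning (405 nm excitation, 500-530 nm emission); re-replication scored as increased high-intensity nuclei.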
An asterisk follows results filed as active; i = inactive; ? = inconclusive; / = no result given; [ ] = another dose, or the depositor's remark. This is a sample that favours compounds with a hit; in the whole collection about 7.1% have one here. Unless noted, the call rests on the fitted dose curve; in most records, active means well fitted curve in the direction sought with a large enough effect; inconclusive means small, poorly fitted or top-dose-only effect, or another doubt; inactive means no such curve, though single readings can be large; an effect the other way counts as inactive or inconclusive.

SMILES | MCF10A rerep | PINK1 expr mod | IL-1B inflam inh | S2 tox | ATXN2 expr inh | SW480 rereplic
CCN(C(=O)Cn1c(=O)n(CCCS(=O)(=O)C2CCCCC2)c(=O)c2ccccc21)c1cccc(C)c1 | / | 3% | / | i | -9% | /
Cn1cc(C=O)c2cc(F)ccc21 | 4% | 1% | 16 | i | / | -6%
CC(=O)N1CCN(c2ccc(Nc3ncnc4c3oc3ccccc34)cc2)CC1 | ? | 3% | -81* | ? | ? | -5%[9.22 µM]
Cc1ccc(C)c(NC(=O)Cn2cc(C(=O)C3CCCCC3)c3ccccc32)c1 | / | 1% | / | i | 1% | /
CCOC(=O)CNC(=O)N1CCc2ccc(NC(=O)c3ccccc3Cl)cc2C1 | 7.3µM* | 4% | 0 | i | 0% | -21%
O=C(NCc1ccccc1Cl)C1CCN(S(=O)(=O)Cc2ccccc2)CC1 | / | 0% | / | i | 9% | /
COc1ccc(-c2cc(C(=O)N3CCN(C(c4ccccc4)c4ccccc4)CC3)no2)cc1OC | 10µM* | 10%[38.3 µM] | -2 | i | 2% | -1%
COc1ccc(CCNC(=O)c2ccc(Cn3c(=O)c4ccccc4n(Cc4cccc(F)c4)c3=O)cc2)cc1OC | / | 2% | / | 28µM* | ? | /
CCN(CC)S(=O)(=O)c1ccc(C(O)=C(C#N)c2nc3ccccc3n2C)cc1 | ? | 0% | -72* | ? | ? | 21%
COc1ccc2c(c1)-c1nc(-n3ncc(C(=O)N(C)CC4CCCN(C)C4)c3C3CC3)ncc1CC2 (stereo unspecified) | / | 0% | / | i | / | /
Cn1nc(C(=O)N2CCN(c3ccccc3F)CC2)c2c1-c1ccccc1SC2 | / | 1% | / | / | / | /
Cc1ccc(N=Cc2cc3c(cc2O)OC(N)=C(C#N)C3c2ccccc2)cc1 (stereo unspecified) | 18µM* | -2% | ? | ? | ? | ?
Cc1cc(Br)ccc1NC(=O)CN(C)C(=O)CSC(=S)N1CCCC1 | -2% | 1% | 20 | i | 18% | -5%
O=C(NC1=NCCS1)c1cc(-c2cccnc2)nc2ccccc12 | -4% | 9% | 1 | i | -23% | 0%
NS(=O)(=O)c1cccc(NC(=O)COC(=O)/C(=C/c2cccs2)c2cccs2)c1 | ? | 2% | -93* | i | 2% | -4%
Cn1cc(CN2CCC(C(=O)NC(c3ccc(-c4ccccc4)cc3)c3cnccn3)CC2)c2ccccc21 (stereo unspecified) | / | -1% | 0 | 20µM* | -23% | /
Cc1cc(C2=NNC(=NC3CC3)SC2)c(C)n1-c1ccccc1F | 18µM* | ? | 0 | i | 0.28µM* | ?
COc1cccc(CNS(=O)(=O)c2ccc3c(c2)CC(C)N3C(=O)C2CC2)c1 (stereo unspecified) | 3% | 1% | 2 | i | -19% | ?
Cc1nnc(NC(=O)c2ccc(S(=O)(=O)N3CCc4ccccc4C3)cc2)o1 | -6% | 0% | 63 | i | -21% | 2%
Cc1sc(-c2cc3c([nH]c2=O)CC(c2ccccc2)CC3=O)nc1-c1ccc(Cl)cc1 (stereo unspecified) | / | 5% | / | i | -1% | /
N#CC1=C(N)N2C(=C(C#N)C1c1cccc(Br)c1)Nc1ccccc12 (stereo unspecified) | 21µM* | 3.2µM* | -119* | / | ? | 15µM*
Cc1cc(C)nc(NC(=O)CCCC(=O)O)c1 | -4% | -1% | -3 | i | 3% | 1%
CCNC(=O)COc1ccc(/C=C2\COc3ccccc3C2=O)cc1OC | ? | -4% | -102* | ? | ? | ?
COc1ccc(CC(N)c2csc(NC(=O)Nc3ccccc3-c3ccccc3)n2)cc1 (stereo unspecified) | / | -1% | -58* | / | ? | /
COc1ccc(C(=O)Nc2nc3ccccc3s2)c(OC)c1 | ? | 2% | -14 | i | 0.79µM* | ?
SMILES | MCF10A rerep | PINK1 expr mod | IL-1B inflam inh | S2 tox | ATXN2 expr inh | SW480 rereplic
COc1cc(C(C)=O)ccc1OCC(=O)Nc1ccc(C)c(S(=O)(=O)N2CCCCCC2)c1 | -1% | 0% | -59* | ? | 28µM* | -5%
Fc1ccc2nncc(SCc3ccccc3Cl)c2c1 | 18µM* | -1% | -25 | i | 6% | 18%
Cc1ccc2nc(N(CCCN(C)C)C(=O)c3ccc(S(=O)(=O)N(C)C)cc3)sc2c1 | 8% | -2% | -6 | i | -3% | -3%
OCC1O[C@@H](O[C@@H]2C(CO)OC(O)C(O)C2O)C(O)C(O)C1O (stereo partly specified) | 1% | / | / | / | / | -4%
COc1ccccc1-c1nnc2sc(-c3ccc(N(C)C)cc3)nn12 | ? | 22% | -1 | ? | -17% | ?
CC1(c2nc3ccccc3[nH]2)CCC(=O)N1C1CC1 (stereo unspecified) | / | 2% | 34 | i | -5% | /
O=C1c2sccc2-c2cccc3cccc1c23 | / | 0% | -24 | / | / | /
Cc1cccc(NC(=O)CSc2ccc(-c3sc(-c4ccccc4)nc3C)nn2)c1C | / | 0% | / | / | / | /
CC(C)CC(C(=O)NC1CCCCC1)N(Cc1ccccc1)C(=O)c1snc(C(N)=O)c1N (stereo unspecified) | ? | 4% | -12 | i | -8% | ?
Cc1ccccc1CSc1nc2n(n1)C(c1cccs1)C1=C(CCCC1=O)N2 (stereo unspecified) | 26µM* | 1% | ? | i | -20% | ?
O=C(CN1CCC(C(O)(c2ccccc2)c2ccccc2)CC1)Nc1cc(Cl)ccc1Cl | -46% | / | -67* | i | -11% | ?
COc1ccc2ccccc2c1CN1CCN(C(=O)c2ccco2)CC1 | 9% | 5% | -52* | i | -27% | 2%
O=C(NC1CC1)C1CCN(S(=O)(=O)c2ccc(Cl)c([N+](=O)[O-])c2)CC1 | ? | -2% | -97* | ? | / | ?
O=C1C(=Cc2ccco2)CCCC1=Cc1ccco1 | ? | 12% | -25 | i | 59% | ?
O=C(Nc1ncccc1O)c1ccc(NS(=O)(=O)c2ccc3[nH]c(=O)[nH]c3c2)cc1 | 4% | 6% | -2 | i | 0% | 16µM*
CCN1CC2=C(OC(N)=C(C#N)C2c2ccccc2)/C(=C\c2ccccc2)C1 (stereo unspecified) | 23µM* | 6% | -16 | i | -1% | ?
O=C(c1ccccc1)c1ccc(-n2ccnc2)c([N+](=O)[O-])c1 | 2% | 2% | 20 | i | -12% | -4%
C=C1CCN(c2ccc(C(=O)NCc3ccc(OC)cc3)cc2[N+](=O)[O-])CC1 | 3% | 2% | -75* | i | 0% | 25%
c1ccc(-c2nc(NC3CCCC3)c3ccccc3n2)cc1 | 13% | 9% | -63* | i | -27% | -2%
